# About 83,000 compounds went through this panel and 20% of them were active in at least one assay; those are over-represented in the sample as a whole.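 Activity criterion: percent growth below 10, measured after cells in 96-well plates were exposed to a single compound concentration for 48 hours.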 The source made the active and inactive calls.
# Tested on: KM12 colon
# Assay: NCI-60 one-dose screen, 48 h (100 = growth as untreated, 0 = no growth, -100 = all killed)
# Settings: 10 µM unless noted
# Description: Growth inhibition of the KM12 human tumor cell line is measured as a screen for anti-cancer activity. Cells are grown in 96 well plates and exposed to the test compound for 48 hours. Compounds are tested at a single concentration, which is 10^-5 M for most compounds. The reported endpoint is percent growth (GI% or GIPRCNT), where numbers from 0 - 100% represent growth inhibition, and numbers from -100% - 0 represent cell death. For example, a value of 40 represents 60% growth inhibition. A value of 0 means no net growth occurred over the course of the experiment. A value of -40 indicates 40% of cells at the beginning of the experiment died by the end of the experiment. A value of -100 means all cells are dead at the end of the experiment.
# NCI-60 Human Tumor Cell Lines Screen was performed using the standard one-dose NCI protocol, which is described in more detail at https://dtp.cancer.gov/discovery_development/nci-60/default.htm.
# Compounds with GIPRCNT values below 10 were considered active. Activity score was based on GIPRCNT using the following formula: […]
# Score is 0 for GIPRCNT values of 100 or above, 50 for GIPRCNT values of 0, and 100 for GIPRCNT values of -100.
row,SMILES,growth
1,O=CC(OC(=O)c1ccccc1)C(OC(=O)c1ccccc1)C(COC(c1ccccc1)(c1ccccc1)c1ccccc1)OC(=O)c1ccccc1 (stereo not given),61% (inactive)
2,CCc1nc2cc(/C=C/C(=O)NO)ccc2c(=O)n1CCc1ccc(F)cc1,12% (inactive)
3,C#Cc1cccc(Nc2ncnc3cc(OCCOC)c(OCCOC)cc23)c1,77.8% (inactive)
4,CC[C@@H]1C(=O)N(C)c2cnc(Nc3ccc(C(=O)NC4CCN(C)CC4)cc3OC)nc2N1C1CCCC1,12.9% (inactive)
5,COc1ccc(-c2ccc3ncc4c(c3c2)n(-c2ccc(N3CCNCC3)c(C(F)(F)F)c2)c(=O)n4C)cn1,-95.8% (active)
6,CCCCCC(=O)OCc1ccc(Cl)c(Cl)c1,103% (inactive)
7,CC1(C=O)NC(=O)NC1=O (stereo not given),108% (inactive)
8,COc1cc2c(cc1OCCCCCCN1CCN(c3ncnc4ccccc34)CC1)N=CC1CCCN1C2=O (stereo not given),-27.9% (active)
9,CC(C)(C)c1ccc(Cn2cc(CSc3nc4ccccc4s3)nn2)cc1,101% (inactive)
10,COC(=O)[C@@H](C)CNS(=O)(=O)N(c1cc(C(F)(F)F)cc(C(F)(F)F)c1)C1CCN(Cc2ccc(F)cc2)CC1,51% (inactive)
11,CCc1ccc(/C=C/c2ccc(O)c3ncccc23)[n+](C)c1,40.2% (inactive)
12,COC(=O)CC[C@@H](C)[C@H]1CC[C@H]2C3CC[C@@H]4C[C@@H]5CC[C@]4(C)[C@@]3(O5)[C@H](Br)[C@@H](Br)[C@]12C (stereo not given in full),99.8% (inactive)
13,CN[C@@H]1C[C@H]2O[C@@](C)([C@@H]1OC)n1c3ccccc3c3c4c(c5c6ccccc6n2c5c31)C(=O)N[C@H]4O,-59.8% (active)
14,CC[n+]1c(/C=C/C=C2\N(C)c3ccccc3C2(C)C)sc2ccccc21,3.17% (active)
15,CNS(=O)(=O)Nc1nccc(Cc2c(C)c3ccc(Oc4ncccn4)cc3oc2=O)c1F,26.1% (inactive)
16,NC1=Nc2ccccc2N(O)N1,104% (inactive)
17,COc1cc(C(=O)NNC(=O)c2ccc(NC(=O)CCl)cc2)cc(OC)c1OC,99.7% (inactive)
18,CCCCN1CCCC[C@@H]1C(=O)N[C@H](C(=O)N(C)[C@H](CCc1nc(C(=O)N[C@@H](Cc2ccccc2)C[C@H](C)C(=O)OC)cs1)C(C)C)C(C)C,47.7% (inactive)
19,CCN(CC)CCNc1ccc(N=Nc2cnc3ccccc3c2)c2ccccc12,-87.3% (active)
20,c1cc(OCCN2CCCCC2)cc(-c2n[nH]c3ccc(-c4ncn[nH]4)cc23)c1,39.6% (inactive)

row,SMILES,growth
1,CC(C)=CCc1cc2c(cc1O)C1=C(C(=O)C3=C(NCCS3(=O)=O)C1=O)C(C=C(C)C)O2 (stereo not given),54.5% (inactive)
2,CCN(CC)c1cc2oc3cc(N)cc(=N)c-3nc2cc1C,40.2% (inactive)
3,COc1ccc(C(=O)N2c3ccccc3Sc3ccccc32)c(F)c1,22.7% (inactive)
4,Clc1nc(Cl)c2ncn(C/C=C\Cn3cnc4c(Cl)nc(Cl)nc43)c2n1,-69.2% (active)
5,Cc1cccc(Cl)c1NC(=O)c1cnc(Nc2cc(N3CCOCC3)cc(N3CCOCC3)c2)s1,62.4% (inactive)
6,CNC(=O)c1c(C)oc2cc(Oc3ncnc4cc(OC)c(OC)cc34)ccc12,102% (inactive)
7,COc1cc2c(cc1O)c(=O)n(CCN(C)C)c1c3cc4c(cc3ncc21)OCO4,-11.6% (active)
8,CC1(COc2ccc3c(c2)ncn3-c2ccc3cccc(N4CCC(N)CC4)c3n2)COC1,6.35% (active)
9,Cn1ccnc1C(=O)/C=C/c1ccc(CC(=O)Nc2ccc(S(F)(F)(F)(F)F)cc2)cc1,-56.9% (active)
10,COc1cc2cc(NCc3ccc(Cl)cc3)nc(C)c2cc1OC,37.2% (inactive)
11,Cc1sc2c(c1C)c(=O)nc1c(-c3nc4ccccc4s3)n[nH]n12,98.7% (inactive)
12,CN1[C@@H]2CC[C@H]1/C(=C\c1ccccc1)C1=C2[C@@H](c2ccccc2)C(C#N)=C(N)O1,85.3% (inactive)
13,NC(=O)N1N=C(c2ccc(Cl)cc2)CC1c1cn(-c2ccccc2)nc1-c1ccc(Cl)cc1 (stereo not given),62.7% (inactive)
14,Cc1cc2c(F)c(Oc3ncnn4cc(OC[C@@H](C)OC(=O)[C@H](C)N)c(C)c34)ccc2[nH]1,35.1% (inactive)
15,N#Cc1c(NC(=O)c2cccs2)[n+]([O-])c2ccc(F)cc2[n+]1[O-],92.2% (inactive)
16,C=CC(=O)N1CCC[C@@H](n2nc(-c3ccc(Oc4ccccc4)cc3)c3c(N)ncnc32)C1,53.6% (inactive)
17,COc1c(OCCCN2CCOCC2)ccc2c3n(c(=NC(=O)c4cnc(N)nc4)nc12)CCN3,-2.1% (active)
18,COc1cc(-c2cc(-c3ccc(Nc4ccnc5cc(Cl)ccc45)cc3)nc(N3CCOCC3)n2)cc(OC)c1OC,25.2% (inactive)
19,CN(c1ncccc1CNc1nc(Nc2ccc3c(c2)CC(=O)N3)ncc1C(F)(F)F)S(C)(=O)=O,1.83% (active)
20,COc1cc(Nc2ncc3c(n2)-c2ccc(Cl)cc2C(c2c(F)cccc2OC)=NC3)ccc1C(=O)O,28.3% (inactive)

# — PubChem BioAssay (NCI)
